# The other results are listed elsewhere or left out. Active and inactive are the calls of the source. Cut-off read from the data, not from the text of the source: active = inhibition above about 0.66%; inactive = the rest.
# Target: Beta-lactamase TEM (Escherichia coli) (UniProt P62593)
# Experiment: Serine beta-lactamase TEM-1 inhibition, biochemical epi-absorbance counter-screen for IMP-1/VIM-2 inhibitor program (AID 2184)
# Conditions: TEM-1 beta-lactamase, nitrocefin absorbance inhibition; at 5.6 µM; stronger effect = higher value
# Sequence of Beta-lactamase TEM (Escherichia coli) (P62593 whole entry, looked up): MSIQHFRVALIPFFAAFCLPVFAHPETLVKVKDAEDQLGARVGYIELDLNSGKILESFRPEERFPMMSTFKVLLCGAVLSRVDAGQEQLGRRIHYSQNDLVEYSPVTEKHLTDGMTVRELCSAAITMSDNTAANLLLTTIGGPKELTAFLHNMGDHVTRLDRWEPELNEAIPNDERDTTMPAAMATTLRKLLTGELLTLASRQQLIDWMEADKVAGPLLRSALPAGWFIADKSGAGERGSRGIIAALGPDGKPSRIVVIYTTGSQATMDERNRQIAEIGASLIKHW
row,Compound,inhibition
1,NC(=O)c1ccc(NC(=O)COC(=O)c2c3c(nc4ccccc24)/C(=C\c2ccc4c(c2)OCO4)CCC3)cc1,-4.26% (inactive)
2,NS(=O)(=O)c1ccc(NC(=O)COC(=O)c2c3c(nc4ccccc24)/C(=C\c2ccc4c(c2)OCO4)CCC3)cc1,-4.87% (inactive)
3,COc1cc(/C=C2/SC(=S)N(Cc3ccccc3)C2=O)cc(OC)c1O,12.7% (active)
4,CN1C(=O)c2cccc3c(N)ccc(c23)C1=O,49.7% (active)
5,C/C(=N\Nc1ccc(S(N)(=O)=O)cc1[N+](=O)[O-])c1cccs1,1.6% (active)
6,Cc1cc2nc3c(=O)n(Cc4ccccc4)c(=O)[nH]c3nc2cc1N,30.2% (active)
7,Nc1c(C(=O)c2cccs2)sc2nsc(SCCN3CCCCC3)c12,23.4% (active)
8,Oc1ccc2ccc3cccc[n+]3c2c1,25.5% (active)
9,Cc1nn(C)cc1N1C(=O)c2cccc3c(N)ccc(c23)C1=O,43.9% (active)
10,c1ccc(-c2nccc(-c3ccc(-n4cnc5ccccc54)cc3)n2)nc1,-3.39% (inactive)
11,CCC(=C/c1sc2ccc3ccccc3c2[n+]1C)/C=C1\Sc2ccc3ccccc3c2N1C,-0.12% (inactive)
